Measured values published in PubChem BioAssay AID2100 (National Center for Advancing Translational Sciences (NCATS), 2009).
Among all 300,000 compounds or so, about 1,200 (0.4%) were called active. Inconclusive results (about 3%) are left out. Many of the other results were omitted from the sample, so actives are more common in it than they were. Values without a mark were called inactive. Calls follow the shape of the dose curve; as a rule, active = well fitted inhibition curve with a large enough effect; inconclusive = small, poorly fitted or top-dose-only effect, or another doubt; inactive = no such curve, though single readings can be large or run the other way.

molecular target: Lysosomal alpha-glucosidase (Homo sapiens) (UniProt P10253); experiment: qHTS Assay for Inhibitors and Activators of Human alpha-Glucosidase Cleavage of Glycogen; details: recombinant GAA, glycogen substrate, Amplex Red glucose oxidase fluorescence; series mostly up to 76.3 µM; activity change, negative = inhibition: at the top concentration;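 also: the screen sought inhibitors and activators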;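 as to activity change, negative = inhibition: 0% = full enzyme reaction and -100% = no-enzyme basal signal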
Source text: NIH Chemical Genomics Center [NCGC] NIH Molecular Libraries Probe Production Centers Network [MLPCN] MLPCN Grant: R03 MH084841-01 Assay Submitter (PI): Wei Zheng NCGC Assay Overview: Alpha-glucosidase is responsible for the hydrolysis of terminal, non-reducing 1,4-linked alpha-D-glucose residues, which releases alpha-D-glucose. It is a lysosomal hydrolase that is required for the degradation of a small percentage (1-3%) of cellular glycogen in humans. Deficiency of this enzyme results in glycogen-storage disease type II (GSDII), also referred to as Pompe disease, an autosomal recessive disorder. Structurally normal glycogen is accumulated in the lysosomes and cytoplasm in affected patients, primarily in muscle tissues. Excessive glycogen storage within lysosomes may interrupt normal functioning of other organelles and leads to cellular injury. In turn, this leads to enlargement and dysfunction of the entire organ involved (eg: cardiomyopathy and muscle weakness). It has been reported that the improper folding and trafficking of alpha-glucosidase resulting from genetic mutations may account for a significant number of Pompe patients. […] We optimized this alpha-glucosidase assay in 1536-well plate format for identification of novel small molecule inhibitors or activators with structures other than the sugar analogs in order to develop new pharmacological chaperones. Previous assays of alpha-Glucosidase have utilized a non-natural fluorescent substrate to probe enzyme activity. The present assay measures enzyme activity on glycogen using a coupled-assay system to glucose oxidase.
NCGC Assay Protocol Summary: This is an enzyme assay using glycogen from bovine liver (Sigma catalog #: G0885) as the substrate and recombinant human alpha-glucosidase as the enzyme preparation. Upon hydrolysis of the substrate, the glucose product can be detected using the Amplex Red Glucose Oxidase Assay Kit (Invitrogen catalog #: A22189). The product of this reaction can be read with a fluorescence plate reader with an excitation at 573 nm and an emission at 610 nm. Data were normalized to the controls for basal activity (without enzyme) and 100% activity (with enzyme). The AC50 values were determined from concentration-response data modeled with the standard Hill equation. Assay buffer for enzyme reaction: 50 mM citric acid (titrated with potassium phosphate to pH 5.0), 0.01% Tween-20 (pH 5.0 is an optimal condition for this enzyme assay) Assay buffer for Amplex Red reaction: Tris-HCl, pH 7.5 1536-well assay protocol for the alpha-glucosidase assay: (1) Add 2 ul/well alpha-glucosidase enzyme solution (4 nM final) (2) Add 23 nL compounds in DMSO solution. The final titration was 0.7 nM to 77 uM. (3) Add 1 ul of glycogen substrate solution (30 ug) (4) Incubate at 37 C for 40 min (5) Add 2 ul tris-HCl buffer with Amplex Red reagents (6) Incubate 45 min at room temperature. (7) Detect the assay plate in a ViewLux plate reader (PerkinElmer) with Ex=573 nm and Em=610nm. Keywords: Alpha-glucosidase, Pompe Disease, pharmacological chaperone, chaperone therapy, high throughput screening, alpha-glucosidase inhibitor, MLSMR, MLSCN, NIH Roadmap, qHTS and NCGC
Potency is read from the fitted curve at half-maximal effect.

With `N#C/C=C\Oc1ccc(Cl)cc1N` the Potency was 9.92 µM (active).
In the case of `Cn1cnc([N+](=O)[O-])c1Nc1ccccc1O`, the Potency is reported as 7.88 µM (active).
In the case of `COc1ccccc1C1=Nc2cccc3cccc(c23)N1`, the Potency is reported as 17.6 µM (active).
For `Cc1cc(C)c2c(-n3cccc3)c(C(=O)NNS(=O)(=O)c3ccc(F)cc3)sc2n1`, the Potency was 31.6 µM (active).
In the case of `Cc1ccc(NNC(=O)c2cccs2)cc1Cl`, the Potency is reported as 14.1 µM (active).
With `O=[N+]([O-])c1ccc(N2CCN(c3ccc(O)cc3)CC2)c(Cl)c1` the Potency was 10 µM (active).
In the case of `Oc1ccc(N2CCN(C(=S)NCc3ccccc3)CC2)cc1`, the Potency is reported as 3.16 µM (active).
In the case of `O=C(CN1CCN(c2ccc(O)cc2)CC1)Nc1ccc(-c2ccccc2)cc1`, the Potency is reported as 10 µM (active).
With `C=CCNC(=S)NNc1ncnc2sc3c(c12)CC(C)(C)OC3` the Potency was 11.2 µM (active).
For `Cc1cc(Nc2ccccc2)n(CCC#N)n1`, the Potency was 19.8 µM (active).
In the case of `O=C(NNS(=O)(=O)c1ccccc1C(F)(F)F)c1cc2ncc(C(F)(F)F)cc2s1`, the Potency is reported as 28.2 µM (active).

First: CCCS(=O)(=O)c1c(Nc2ccccc2C)sc(C(=O)c2ccccc2)c1N
Second: Cc1ccccc1CNC(=O)CCCn1nc(C)c2sc3ccccc3c2c1=O
The “activity change, negative = inhibition” value of the first is higher: -9.74% for the first, -10.6% for the second.

Compared with `COc1ccc(S(=O)(=O)Nc2cc3c(C(=O)OC(C)C)c(C)oc3c3ccccc23)cc1`, `COc1ccc(Cn2cc(C(=O)c3ccc(C)cc3)c(=O)c3cc(OC)c(OC)cc32)cc1` is lower in “activity change, negative = inhibition” value: 11.4% for the first, -8.05% for the second.

Compared with `CC1=C(C(=O)OCc2ccc(C)cc2)C(c2ccccc2Cl)CC(=O)N1` (configuration not stated), `CCc1ccc(NC(=O)C2CCCN2S(=O)(=O)c2ccc3nc(-c4ccccc4)[nH]c3c2)cc1` (configuration not stated) is lower in “activity change, negative = inhibition” value: 8.08% for the first, -14.4% for the second.

Going from `CCc1ccc(NC(=O)c2sc3nc4c(cc3c2N)CN(CC)CC4)cc1` to `O=C(Cn1nc(C(F)(F)F)c2c1CCCC2)Nc1ccc(Cl)cc1`, the “activity change, negative = inhibition” value rises from 0.0714% to 9.38%.

Going from `CCc1nn(CC(=O)N2CCN(c3ccc(Cl)cc3)CC2)c(=O)c2cc3occc3n12` to `COc1cccc(-c2nc(CS(=O)(=O)CC(=O)N3CCN(c4cc(C)ccc4C)CC3)c(C)o2)c1`, the “activity change, negative = inhibition” value rises from -17.1% to -17%.

Going from `COc1ccc(CNC(=O)c2cc3c(-c4ccccc4F)nn(C)c3s2)c(OC)c1` to `COc1ccc(-c2cc(C(F)(F)F)nc(SCC(=O)N(C)Cc3ccccc3)n2)cc1OC`, the “activity change, negative = inhibition” value rises from -14.3% to 7.48%.

Compared with `O=C(CSCc1cnn(-c2ccccc2)c1-n1cccc1)NCc1ccccc1Br`, `CCc1ccc(NC(=O)Cn2c(=O)n(CCC(=O)NCc3ccc4c(c3)OCO4)c(=O)c3ccccc32)cc1` is higher in “activity change, negative = inhibition” value: -1.5% for the first, 12.6% for the second.

Going from `CC(=O)Nc1ccc(NC(=O)CCCc2nc(-c3ccc(C(C)(C)C)cc3)no2)cc1` to `COc1ccc(-c2noc(CSc3nc4ccc(C)cc4[nH]3)n2)cc1`, the “activity change, negative = inhibition” value falls from 12.5% to -11%.

Going from `COc1ccc(N2CCN(c3cc(C)nc4nncn34)CC2)cc1` to `COc1ccc(S(=O)(=O)c2cn(C)c3cc(N4CCCCC4)c(F)cc3c2=O)cc1`, the “activity change, negative = inhibition” value falls from 9.48% to -7.63%.

Compared with `CCOc1ccc(N(CC)S(=O)(=O)N2CCCC(C(=O)NCc3ccc(SC)cc3)C2)cc1` (configuration not stated), `Cc1cccc(OCCSc2nc3ccccc3n2CC(=O)N2CCCCC2)c1C` is higher in “activity change, negative = inhibition” value: 11.1% for the first, 12% for the second.

For `COc1ccc(NC(=O)NC(C)c2c(-n3cccc3)sc(C)c2C)cc1OC` (configuration not stated), the “activity change, negative = inhibition” value was 8.49%.

Going from `Cn1cnc([N+](=O)[O-])c1Sc1ccccc1` to `Cn1cnc([N+](=O)[O-])c1Sc1n[nH]c(N)n1`, the “activity change, negative = inhibition” value falls from 1.08% [at 76.4 µM] to -4.82% [at 76.4 µM].

Going from `Fc1ccccc1N=C1Nc2cccc3cccc1c23` to `Cc1cc(Nc2ccccc2)n(C(=O)c2ccc(N)cc2)n1`, the “activity change, negative = inhibition” value falls from 7.79% [at 76.4 µM] to -16% [at 76.4 µM].

Going from `COc1ccccc1-c1nc(SC)n[nH]1` to `N#CCCn1ncc2ccccc21`, the “activity change, negative = inhibition” value rises from -3.53% [at 76.4 µM] to 1.77% [at 76.4 µM].

Compared with `COC(=O)Nc1sc2nc(C)cc(C)c2c1-n1cccc1`, `Cc1cc(C)c2c(-n3cccc3)c(NC(=O)OCc3ccccc3)sc2n1` is lower in “activity change, negative = inhibition” value: 0.68% [at 76.4 µM] for the first, -15.1% [at 76.4 µM] for the second.

Going from `Cc1ccc(C(=O)NNC(=O)c2cccs2)cc1` to `O=C(NNC(=O)c1ccc(Cl)cc1Cl)c1cccs1`, the “activity change, negative = inhibition” value falls from 3.51% [at 76.4 µM] to -13.2% [at 76.4 µM].

Going from `O=C(O)C1CCN(c2ccc([N+](=O)[O-])cc2[N+](=O)[O-])CC1` to `COc1ccc(N2CCN(c3ccc([N+](=O)[O-])cc3Cl)CC2)cc1`, the “activity change, negative = inhibition” value rises from 0.683% [at 76.4 µM] to 9.13% [at 76.4 µM].

Compared with `O=C(COC(=O)c1ccccc1C(=O)N1CCN(c2ccccc2)CC1)NCc1ccccc1`, `O=C(CN1CCN(c2ccccc2)CC1)Nc1ccc(F)cc1` is lower in “activity change, negative = inhibition” value: -1.56% [at 76.4 µM] for the first, -5.55% [at 76.4 µM] for the second.

Compared with `S=C(NCCc1ccccc1)N1CCCCC1`, `O=C(CN1CCOCC1)Nc1ccccc1` is higher in “activity change, negative = inhibition” value: 4.13% [at 76.4 µM] for the first, 4.65% [at 76.4 µM] for the second.

Compared with `CCC(O)CNc1nc(-n2nc(C)cc2C)nc2sc3c(c12)CC(C)(C)OC3` (configuration not stated), `CC/C(C)=N/Nc1nc2sc3c(c2c(=O)[nH]1)CC(C)(C)OC3` is higher in “activity change, negative = inhibition” value: -8.09% [at 76.4 µM] for the first, 1.15% [at 76.4 µM] for the second.

First: Cc1cc(C(=O)NNS(=O)(=O)c2ccccc2C(F)(F)F)nn1C(C)(C)C
Second: O=C(CS(=O)(=O)c1ccc(C(F)(F)F)cn1)NNC(=O)c1ccccc1
The “activity change, negative = inhibition” value of the first is lower: -13.5% [at 76.4 µM] for the first, -2.4% [at 76.4 µM] for the second.
